Here are results for 40 molecules from PubChem BioAssay.

Active and inactive are the calls of the source. How the calls were made is not given here.

Sequence of Pantothenate synthetase (Mycobacterium tuberculosis (strain ATCC 25618 / H37Rv)) (P9WIL5 whole entry, looked up): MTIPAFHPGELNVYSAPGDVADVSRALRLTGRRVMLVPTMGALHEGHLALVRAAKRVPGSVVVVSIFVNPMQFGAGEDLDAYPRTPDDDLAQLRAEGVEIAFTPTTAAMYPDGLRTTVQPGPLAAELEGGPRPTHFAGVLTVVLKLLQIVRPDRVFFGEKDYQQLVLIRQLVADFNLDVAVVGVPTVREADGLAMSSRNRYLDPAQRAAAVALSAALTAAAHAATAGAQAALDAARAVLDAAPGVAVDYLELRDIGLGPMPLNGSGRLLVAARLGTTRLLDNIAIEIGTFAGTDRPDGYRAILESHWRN

This assay has as its target Pantothenate synthetase (Mycobacterium tuberculosis (strain ATCC 25618 / H37Rv)) (UniProt P9WIL5). Put plainly: Coupled enzyme confirmation of inhibitors against recombinant Mtb PanC (AID 375).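 Further: 0% = full reaction with vehicle and 100% = no enzyme background.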 The conditions noted are these: coupled enzyme assay; at 10 µM, active compounds read high.
Consider `CCCn1cc(C(CC(=O)O)C(=O)O)c2ccccc21` (stereo not given), for which the inhibition is 8% (inactive).
For `COC(=O)c1ccc(COc2ccc(C3C4=C(CCCC4=O)Nc4onc(C)c43)cc2)cc1` (stereo not given) the value was 0% (inactive); for `CCOC(=O)N1CCN(C(=O)CCc2ccc(S(=O)(=O)NCCc3ccccc3)cc2)CC1`, 3% (inactive).
For `COc1ccc(CCNS(=O)(=O)c2ccc3oc(C(=O)O)c(C)c3c2)cc1OC`, the inhibition is 0% (inactive).
In the case of `CCCNC(=O)NC(C(=O)OC)C12CC3CC(CC(C3)C1)C2` (stereo not given) it was 3% (inactive); in that of `NS(=O)(=O)c1cc2c(cc1C(F)(F)F)NCNS2(=O)=O`, 2% (inactive).
For `CCCc1n[nH]c2c1/C(=N/O)CC(c1ccccc1)C2` (stereo not given) the value was 8% (inactive); for `Cc1nc2sc(C(c3cccs3)N3CCOCC3)c(O)n2n1` (stereo not given), 0% (inactive); for `COCCN(CCOC)c1ncnc2c1cnn2-c1ccccc1`, 0% (inactive).
For `COC(=O)c1sc(N)c(C(=O)OC)c1COC(=O)C1CC(=O)N(Cc2ccco2)C1` (stereo not given) the value was 3% (inactive); for `O=C(CC(SCCO)c1ccc2c(c1)OCO2)c1ccco1` (stereo not given), 0% (inactive).
In the case of `COC(=O)CSc1nc2sc3c(c2c(=O)n1C1CCCCC1)CCN(C)C3`, the inhibition was 0% (inactive).
In the case of `Cc1ccccc1-c1nc(CS(=O)(=O)CC(=O)N(C)C2CCCCC2)c(C)o1` it was 0% (inactive); in that of `CCC(C)NC(=O)c1cn(CC)c2ccc(S(=O)(=O)N(C)C)cc2c1=O` (stereo not given), 0% (inactive).
As to `Cn1c(=O)[nH]c(=O)c2[nH]c(CN3CCN(C(=O)c4ccco4)CC3)nc21`, the inhibition was 0% (inactive).
In the case of `CCC(Sc1ncccc1C(=O)O)C(=O)N1CCCC1` (stereo not given) it was 0% (inactive); in that of `O=c1ccn(Cc2ccccc2Cl)cc1`, 0% (inactive); in that of `Cc1ccc(S(=O)(=O)N2CCN(CCO)CC2)cc1-c1nnc2c3ccccc3c(C)nn12`, 0% (inactive).
For `CCOCCCNC(=O)C(c1ccc(C)cc1)N(Cc1ccc2c(c1)OCO2)C(=O)c1cnccn1` (stereo not given) the value was 0% (inactive).
In the case of `COc1cccc(/C(O)=C2/C(=O)C(=O)N(CCN3CCOCC3)C2c2cccnc2)c1` (stereo not given) it was 1% (inactive); in that of `CC(=O)N1CCc2cc(S(=O)(=O)NCCC(=O)Nc3cc(C)cc(C)c3)ccc21`, 2% (inactive); in that of `CN1CCN(CCCN2c3ccccc3Sc3ccc(C(F)(F)F)cc32)CC1`, 1% (inactive).
For the molecule `Cc1ccc(S(=O)(=O)N(C)CC(=O)NC2CC(C)(C)NC(C)(C)C2)cc1`, the inhibition is 0% (inactive).
For `Cc1nc2ccccc2nc1OCC(=O)Nc1cc(C(F)(F)F)ccc1N1CCOCC1` the value was 0% (inactive); for `COc1ccc(OC)c(C2C(C(=O)Nc3cccnc3)=C(C)NC3=C2C(=O)CCC3)c1` (stereo not given), 0% (inactive); for `CCOC(=O)CSC1=C(C#N)C(c2ccc(C)o2)CC(=O)N1` (stereo not given), 0% (inactive).
For the molecule `CCN(C(=O)c1ccnc(C(C)(C)C)c1)c1ccccc1`, the inhibition is 0% (inactive).
For the molecule `COc1cccc(-c2cc(C(=O)N3CCCCCC3)no2)c1`, the inhibition was 1% (inactive).
In the case of `Cc1ccccc1CS(=O)(=O)CCC(=O)N1CCN(c2ccc(N3CCOCC3)nn2)CC1` it was 9% (inactive).
For `CCCOc1cc(C)c(S(=O)(=O)N2CCN(C)CC2)cc1C` the value was 4% (inactive); for `CCn1c(CSc2ncccn2)nnc1SCC(=O)N1c2ccccc2CC1C` (stereo not given), 6% (inactive); for `CCOC(=O)N1CCN(C(=O)CCc2c(C)nc3c(c(C)nn3-c3ccc(C)c(C)c3)c2C)CC1`, 0% (inactive).
Regarding `Cc1cc(C(=O)NCCCN2CCN(C3CCCCC3)CC2)n(-c2ccccc2)n1`, the inhibition is 4% (inactive).
In the case of `CC(=O)c1sc(NC(=O)C2COc3ccccc3O2)nc1C` (stereo not given) it was 3% (inactive); in that of `N#Cc1c(NC(=O)COC(=O)C2CC3C=CC2C3)oc(-c2ccccc2)c1-c1ccccc1` (stereo not given), 1% (inactive); in that of `CCOC(=O)N1CCN(S(=O)(=O)c2ccc(F)c(C(=O)Nc3cc(C)cc(C)c3)c2)CC1`, 7% (inactive).
For `N#Cc1ccc(CSc2nnc(-c3cnccn3)o2)cc1` the value was 5% (inactive); for `O=c1[nH]c2ccccc2n1CCCN1CCN(C(c2ccccc2)c2ccccc2)CC1`, 1% (inactive).
With `CCCOc1cccc(C(=O)Nc2cc(NC(=O)c3ccco3)ccc2OC)c1`, the inhibition is 0% (inactive).
In the case of `Cc1ccc(N(C(=O)c2ccncc2)C2C=CS(=O)(=O)C2)cc1` (stereo not given) it was 5% (inactive).

For orientation: inhibition means the drop in the measured response relative to a control, in per cent.
